From the supplement of paper PMC12632987

B1: uchl1_143_7460 (protein)
chain: GAAPLPVLRTTIEVSEEDTPEEIYARIKAAIEEAIAAGKAAEVTIVVPPNPNVRVMVNNVAKRAARDVAKEYAGKVKEIRIYLEDRETGKRQLVAEVVNP
B2: uchl1_143_7458 (protein)
chain: GLEAIPVLEVHLRVTPADTPEEIRARLMAAIEEAAAAGKALRIVITVEGDANLRVMVGNVAKRVAREAARRYGATLPSLTIVARDAETGREQLLAEADFR
B3: uchl1_143_7469 (protein)
chain: APEPIEHIEVTIEVAETDTFEEIHARISAAIDAAIALGRRTELTIRLVVPTTASANLRVMVNTAARRALREHADHLEDASISGEQRPGKAVLVIRVLTKA
B4: uchl1_143_7457 (protein)
chain: GPEVVPVRRVEITVTRADTPEEIEARLLAAVREAAAAGEALLITITVEGDANLRVMVGNVAKRVARRAAREYGDTLPSLRIIARDAETGKEQLLAEVDNR
B5: uchl1_143_7465 (protein)
chain: GSMHMETLTVERTMTEDTTLEEVYALLEEAAKKAIAEGKDLVVIFTVSSDPNHRLRANTLARRAARRIIQEYGKEIRRLEVLLRDAETGKVDLIALHDGR
B6: uchl1_143_7467 (protein)
chain: GPAAEPVLEVTIRVTRDTTPEELRARLLAAIDEAIAAGKALKITIEIPPDANLRVMVNTVAKRVAREVAKARGAELKRLVILGRDSATGKEQVLAEVVNP
B7: uchl1_143_7456 (protein)
chain: PPAPVPVHRVTIEVTREDTPEEIRARLEAAVAEAAAAGAALEITVVVTSDPNVRVMANTVARRVAREAARRYRDTLPSLRIVLRDRETGKEQLIAEADFR
B8: uchl1_143_7468 (protein)
chain: GPAVEPVETVTITVTPDTTPEELRARLLAAIDAALAAGKALTITIVVPPDANLRVMANTVAKRVAREVARAHGDRLRRLTIRARDAATGKTQLLAEVVNP
B9: uchl1_143_7470 (protein)
chain: GRPTPPTLTVNLTFDETTTPEEIRAALNAAIDEAAAAGKNLTITITVPADSNKRLMVTTVARRVAREAAKRYRDKLPELRILATDAATGKTQLIAEYVNE
B10: uchl1_143_7459 (protein)
chain: GSPEEEVEVIEVTIEPTDTPEQIREKITKALKEAVELEKDTRIVITVPPDPNLKLMVNTVARRELKKIAQEYPEKTKTITVEARDAETGKVDLLAEYVKE
B11: uchl1_143_7463 (protein)
chain: EEVELEVIHIEVTLTEDTTLEEVRALVEEAARLSIETGKHVVLTATVSNDPNHRLRANTMLRRAAREVIQERGAEIPKLVILLRDAETGKEDVIAEFDNR
B12: uchl1_143_7455 (protein)
chain: GHHMLEVEKIEIEVEETDTPEEIKKKIMEAMKKAVAKGKAIEIIITVPPDANFRLMVNTVAKRAAREFAKEYKDKLKYLKIYARDKETGKEDLIAEIVNP
B13: uchl1_143_7466 (protein)
chain: GPAPVPVLRVERTWTADTTLEEVLALLREAAERAIKEGKDLEVIFTVSPDPNHRLRANTLARRAGKEITQELGKRIRRLRVLLRDAETGKVDLIYEHDGR
B14: uchl1_143_7461 (protein)
chain: ALEPLPVQKTTIEVSESDTPEEIYERIKAAIEAAIAAGKAAEVTIVVPPDPNVRVMVNNVAKRAAREVAQEHADKVKRITINLTDKETGKTEVVAEVVRP
B15: uchl1_143_7464 (protein)
chain: GSAPRPVIHLERTLSADTTLEEVEALVREAAELSVETGAPVVLTFTVSGDPNHRLRAHTMLRRAARRVIQELADRIPELRVLLRDEKTGKTQLIAHFDNR
B16: uchl1_143_7462 (protein)
chain: GAPALPVLRTTIEVTREDTPEEIHARIVAAIREAIAAGKAAEVTIVVPPDPNVRVMVNNVAKRAAREVAQEHADAVKRITIRLRDRETGRTQLVALVERP

Each binder was assayed against UCHL1, P09936 (assay: median log2 fold change of GCK-ALFA target abundance (FLAG IP / Myc IP barcode read proportion) (log2 ratio); each designed protein is fused to an ALFA-tag nanobody in HEK293 cells to bring the named protein to FLAG-tagged glucokinase (GCK); Myc marks an untargeted standard; higher = target protein stabilised (more abundant)). Settings: target protein: 3xFLAG-MCP-GCK-ALFA reporter; HEK293 landing pad (RPLP).
In short: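 An ALFA-nanobody-fused binder library was recombined into HEK293 landing-pad cells and induced with 2 μg mL^−1 doxycycline. Cells were transfected with a plasmid expressing a FLAG-tagged target and a Myc-tagged standard. After 48 h, lysates underwent anti-FLAG and anti-Myc immunoprecipitation, and circular RNA barcodes were reverse transcribed, amplified and sequenced. Target abundance is the per-binder median log2 ratio of FLAG to Myc barcode read proportions. Barcodes needed ≥10^−7 proportion in both replicates, binders ≥3 barcodes per replicate, and a 10^−6 pseudocount was added; the two replicates were pooled.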

Chain of UCHL1, P09936 (P09936 whole entry, looked up, the tested form may be a part): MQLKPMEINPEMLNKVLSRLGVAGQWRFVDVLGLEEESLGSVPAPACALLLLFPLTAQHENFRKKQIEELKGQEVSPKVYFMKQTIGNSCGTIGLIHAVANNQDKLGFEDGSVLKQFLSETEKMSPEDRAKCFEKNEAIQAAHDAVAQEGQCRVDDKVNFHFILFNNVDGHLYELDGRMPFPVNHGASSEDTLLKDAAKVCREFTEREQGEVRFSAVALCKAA

Row | Binder | median log2 fold change
1 | B1 | 0.0504
2 | B2 | 0.147
3 | B3 | 0.139
4 | B4 | 0.225
5 | B5 | 0.138
6 | B6 | -0.119
7 | B7 | 0.0928
8 | B8 | 0.11
9 | B9 | 0.272
10 | B10 | 0.347
11 | B11 | 0.184
12 | B12 | 0.157
13 | B13 | 0.0958
14 | B14 | 0.242
15 | B15 | 0.163
16 | B16 | 0.133
